Reference: PubChem BioAssay (Tox21)
Inconclusive results are not listed. Values without a mark were called inactive. Active and inactive are the calls of the source. The call rests on the fitted dose curve; in most records, active means well fitted activation curve with a large enough effect; inconclusive means small, poorly fitted or top-dose-only effect; inactive means flat fitted curve, though single readings scatter.

Assay: qHTS assay to identify small molecule phospholipidosis (PLD) inducers (AID 1259344)
Settings: HepG2 phospholipidosis, LipidTOX Red imaging, 24 h; series mostly up to 38.3 µM; PLD induction: at the top concentration
Text: National Center for Advancing Translational Sciences [NCATS]
Drug-induced Phospholipidosis (PLD) caused by cationic amphiphilic drugs is characterized by the appearance of unicentric or multicentric-lamellar bodies when viewed under electron microscope. Electron microscopy is the gold standard method for PLD detection, however, this method is time-consuming and labor intensive, making it unsuitable for evaluating a large set of compounds. A cell-based phospholipidosis assay has been developed using the LipidTox reagent in HepG2 cells and miniaturized into a 1536-well plate format. Drug induced phospholipid accumulation is stained with the LipidTox dyes in red color which then is determined using an automated high content screening system.
HepG2 cells are dispensed at 900 cells/3 uL/well into Collagen I-coated 1536-well black-wall/clear-bottom assay plates (Greiner Bio-One, Monroe, NC) using the Multidrop Combi 8 channel dispenser (Thermo Fisher, Waltham, MA, USA). The assay plates are incubated at 37 C for 4 hours to allow the cell attachment. 3 uL of 1:500 LipidTOX Red dye is added using the dispenser, and then 23 nL compounds are added via a Wako Pintool station (Wako Automation, San Diego, CA). Amiodarone, a known PLD inducer, was used as a positive control and DMSO was used as a negative control. The assay plates were then incubated at 37 C for 24 hours.
For fixations, 4 uL of 8% paraformaldehyde fixative solution containing 10 ug/mL Hoechst 33342 in Dulbecco's phosphate-buffered saline (DPBS) is added using a Kalypsys washer/dispenser (Kalypsys, San Diego, CA, USA). After incubation at room temperature for 30 min, the assay plates are washed once with DPBS using a Kalypsys washer/dispenser. The assay plates are then sealed and stored at 4 C before imaging. The fluorescence intensities (595 nm excitation, 615 nm emission for LipidTOX; 352 nm excitation, 461 nm emission for Hoechst 33342) are measured using an ImageXpress Micro Widefield High Content Screening System (Molecular Devices, Sunnyvale, CA, USA) with a 20x Plan Fluor objective. Images are acquired for one site in each well and analyzed with the MetaXpress software (Molecular Devices) using the Transfluor module. Several algorithmic outputs, such as pit count per well, pit count per cell, pit integrated intensity per well, and pit integrated intensity per cell, are used for quantitative image analysis for PLD.
On the % scale 0 is the no-effect control and ±100 the full control effect; potency means the concentration at half of the fitted maximal effect.

Compound | PLD induction | Potency
O=[N+]([O-])c1c(Cl)c(Cl)cc(Cl)c1Cl | 3.84% [at 78.4 µM] | –
C[C@]12CC[C@H](O)C[C@H]1CC[C@@H]1[C@@H]2CC[C@]2(C)[C@@H](c3ccc(=O)oc3)C[C@H]3O[C@]132 | 11.2% | –
OC(c1ccccc1)(c1ccccc1)C1CN2CCC1CC2 (stereo not given) | 7.66% | –
CN[C@@H](C)Cc1ccccc1 | -2.5% [at 78.4 µM] | –
COc1ccc2c3c1O[C@H]1[C@@H](O)C=C[C@H]4[C@@H](C2)NCC[C@@]341 | – | inactive
C[C@]12CC[C@@H]3c4ccc(OC(=O)N(CCCl)CCCl)cc4CC[C@H]3[C@@H]1CC[C@@H]2OP(=O)(O)O | – | inactive
Cc1ccccc1-n1c(C)nc2ccccc2c1=O | – | inactive
C#CC(C)(O)CC (stereo not given) | -0.228% | –
COc1ccc2c3c1O[C@H]1C(=O)CC[C@H]4[C@@H](C2)N(C)CC[C@]314 | 0.146% | –
c1ccc2c(c1)Sc1ccccc1N2CC1CN2CCC1CC2 (stereo not given) | – | 3.55 µM (active)
CCNCC(O)c1cccc(O)c1 (stereo not given) | -0.983% [at 15.5 µM] | –
C[C@@H](Cc1ccccc1)NCCC(c1ccccc1)c1ccccc1 | 5% [at 15.5 µM] | –
CCC(C)(S(=O)(=O)CC)S(=O)(=O)CC | -1.17% | –
COc1cc([C@@H]2c3cc4c(cc3[C@@H](O)[C@H]3COC(=O)[C@H]23)OCO4)cc(OC)c1O | -1.16% | –
CCC(=O)O[C@@](Cc1ccccc1)(c1ccccc1)[C@@H](C)CN(C)C | 4.48% [at 15.5 µM] | –
Clc1ccc(C(Cn2ccnc2)OCc2csc3c(Cl)cccc23)c(Cl)c1 (stereo not given) | -0.14% [at 15.5 µM] | –
Nc1ccc([N+](=O)[O-])cc1 | 9.27% [at 78.4 µM] | –
O=C1C=C2C=C[C@@H]3C[C@@]2(O1)[C@H]1CCCCN31 | 2.1% | –
O=c1ccc2cc(O[C@@H]3O[C@H](CO)[C@@H](O)[C@H](O)[C@H]3O)c(O)cc2o1 | -0.685% [at 15.5 µM] | –
CCOC(=O)C1(c2ccccc2)CCCN(C)CC1 (stereo not given) | -0.0748% | –

Compound | PLD induction | Potency
O=C1OC2(c3cc(Br)c(O)cc3Oc3c2cc(Br)c(O)[c]3[Hg])c2ccccc21 (stereo not given) | 10.7% [at 15.5 µM] | –
O=C1CCO1 | -1.06% | –
CC(C)C[C@H]1C(=O)N2CCC[C@H]2[C@]2(O)O[C@](NC(=O)[C@@H]3C[C@@H]4c5cccc6[nH]cc(c56)C[C@H]4N(C)C3)(C(C)C)C(=O)N12 | 1.93% | –
CC(C)=CCN1CC[C@]2(C)c3cc(O)ccc3C[C@H]1[C@H]2C | -0.374% [at 3.15 µM] | –
C[C@]12N[C@H](Cc3ccccc31)c1ccccc12 | – | inactive
CC(=O)[C@H]1CC[C@H]2[C@@H]3CC[C@@H]4C[C@H](O)CC[C@]4(C)[C@H]3CC[C@]12C | 16.5% | –
CCN(CC)C(=O)N[C@H]1C[C@@H]2c3cccc4[nH]cc(c34)C[C@H]2N(C)C1 | 4.29% | –
CC1(C)S[C@@H]2[C@H](N)C(=O)N2[C@H]1C(=O)O | -0.0883% [at 15.5 µM] | –
C[C@@H]1[C@H](O)[C@@H](C)/C=C/C=C/CC/C=C/C=C/C=C/C=C/[C@H](O[C@H]2O[C@@H](C)[C@H](O)[C@@H](N)[C@H]2O)CC2O[C@](O)(C[C@@H](O)[C@H](O)CC[C@@H](O)C[C@@H](O)C[C@@H](O)CC(=O)O[C@H]1C)C[C@H](O)[C@H]2C(=O)O | -4.36% | –
S=C(S)N1CCNCC1 | 0.648% | –
CN(C)CCCCCCN(C)C (tested in a mixture with another compound) | -0.688% | –
COC(=O)[C@]12CCC(C)(C)C[C@H]1[C@H]1C(=O)C=C3[C@@]4(C)C=C(C#N)C(=O)C(C)(C)[C@@H]4CC[C@@]3(C)[C@]1(C)CC2 | -2.77% | –
NC1=NC(=O)N2CC12 (stereo not given) | -0.773% | –
Oc1ccc2c3c1O[C@H]1[C@@H](O)CC[C@@]4(O)[C@@H](C2)N(CC2CCC2)CC[C@]314 | -0.692% | –
CN(C)[C@H](Cc1ccccc1)c1ccccc1 | 0.794% | –
CCON=O | -0.0909% | –
O=c1c2ccccc2[se]n1-c1ccccc1 | -0.137% | –
O=S(=O)(O)c1cc(O)ccc1O | -0.0159% [at 15.5 µM] | –
O=C(OCCN1CCCCC1)C(O)(c1ccccc1)c1ccccc1 | -0.667% | –
CCN1C[C@]2(COC)[C@H](O)C[C@H](OC)[C@@]34[C@@H]5C[C@@]6(O)[C@H](OC(=O)c7ccccc7)[C@@H]5[C@@](OC(C)=O)([C@@H]([C@H](OC)[C@H]23)[C@@H]14)[C@@H](O)[C@@H]6OC | 2.45% | –
